# Data as given in PubChem BioAssay (EPA / NIEHS).
# Records with an inconclusive call do not appear. Active and inactive are the calls of the source. Rule for the calls, unless noted: active = hit-call score of the fitted dose curve at least 0.9, where 1 is the maximum; inconclusive = response in the unintended direction; inactive = score below 0.9.
# Tests used:
# [1] = ATG_TCF_b_cat_CIS: Attagene CIS-FACTORIAL HepG2 Assay for human T-Cell-Factor with beta-catenin (TCF/b-cat) (AID 2282965; active = hit-call score of the fitted dose curve at least 0.9, where 1 is the maximum; inactive = score below 0.9); settings: HepG2 TCF/beta-catenin cis-reporter transcription, actives raise or lower the signal
# Summary of the method: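 Cells of the HepG2 line carry transiently transfected reporter units whose promoters respond to endogenous factors. Twenty-four hours post-dosing, reporter mRNA induction is measured by fluorescent RT-PCR and capillary electrophoresis, with DMSO as baseline.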
# [2] = ATG_TAL_CIS: Attagene CIS-FACTORIAL HepG2 Assay for human TAL Basal Promoter (AID 2282966; active = hit-call score of the fitted dose curve at least 0.9, where 1 is the maximum; inactive = score below 0.9;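 note: background control endpoint measuring basal TAL promoter reporter mRNA not a specific factor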); settings: HepG2 Attagene cis-factorial TAL promoter reporter; actives raise or lower the signal
# Summary of the method: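 RT-PCR plus capillary electrophoresis quantifies reporter mRNA induction in transiently transfected HepG2 cells after 24 h chemical treatment. DMSO serves as negative control and baseline for bidirectional fitting.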
# [3] = ATG_TGFb_CIS: Attagene CIS-FACTORIAL HepG2 Assay for human Transforming Growth Factor (TGF) (AID 2282967; active = hit-call score of the fitted dose curve at least 0.9, where 1 is the maximum; inactive = score below 0.9); settings: HepG2 Attagene CIS TGFb reporter, mRNA transcription; actives raise or lower the signal
# Summary of the method: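 Transient MRTU transfection of HepG2 (FuGene 6). Dose 24 h. TriZol RNA, oligo(dT) RT, PCR, 6-FAM primer extension, HpaI cut, CE. Bidirectional fit, DMSO = baseline.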
# [4] = ATG_VDRE_CIS: Attagene CIS-FACTORIAL HepG2 Assay for human Vitamin D Receptor Element (VDRE) (AID 2282968; active = hit-call score of the fitted dose curve at least 0.9, where 1 is the maximum; inactive = score below 0.9); settings: HepG2 VDRE cis-reporter transcription, actives raise or lower the signal
# Summary of the method: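 Cell-based multiplexed reporter format in human liver HepG2 cells, 24 h post-dose. Fluorescence from capillary electrophoresis of reporter cDNA gives the signal, with DMSO as negative control and baseline.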
# [5] = target: X-box-binding protein 1 (Homo sapiens) (UniProt P17861); test: ATG_Xbp1_CIS: Attagene CIS-FACTORIAL HepG2 Assay for human X-box Binding Protein 1 (XBP1) (AID 2282972; active = hit-call score of the fitted dose curve at least 0.9, where 1 is the maximum; inactive = score below 0.9); settings: HepG2 XBP1 cis-element reporter, Attagene multiplex; actives raise or lower the signal
# Summary of the method: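 Fluorescence-labelled cDNA fragments from reporter transcripts, separated by capillary electrophoresis, give the signal. Source: HepG2 cells transfected with promoter-driven reporter units, harvested 24 h post-dose. DMSO served as reference for bidirectional curve fitting.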
# [6] = ATG_M_19_TRANS: Attagene TRANS-FACTORIAL HepG2 Assay for M19 Transcription Factor (Internal Marker) (AID 2282974); settings: HepG2 Attagene TRANS-FACTORIAL M19 internal marker reporter
# Summary of the method: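 HepG2 cells transiently transfected with multiple GAL4-UAS reporter transcription units were exposed to chemicals for 24 h. Reporter mRNA was read by RT-PCR, 6-FAM primer extension, HpaI digestion and capillary electrophoresis; gain of signal fitted relative to DMSO.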
# [7] = ATG_GAL4_TRANS: Attagene TRANS-FACTORIAL HepG2 Assay for GAL4 (Internal Marker) (AID 2282976); settings: HepG2 Attagene TRANS GAL4 internal marker reporter
# Summary of the method: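 In transfected human HepG2 liver cells dosed 24 h, GAL4 reporter mRNA serves as a baseline marker. Detection by RT-PCR with fluorescent capillary electrophoresis, activity fitted upward relative to DMSO.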
# [8] = target: Glucocorticoid receptor (Homo sapiens) (UniProt P04150); test: ATG_GR_TRANS: Attagene TRANS-FACTORIAL HepG2 Assay for human Glucocorticoid Receptor (GR) (AID 2282978); settings: HepG2 Attagene TRANS GR reporter, mRNA transcription;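 note: activators score as hits since higher reporter transcript over DMSO is fitted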
# Summary of the method: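 HepG2 cells transiently transfected with multiplexed reporter units in which chimeric NR-GAL4 proteins drive GAL4-UAS reporters; 24 h compound exposure. Reporter mRNA measured by RT-PCR, 6-FAM labelling, HpaI digestion and capillary electrophoresis; gain-of-signal fitted versus DMSO.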
# [9] = target: Bile acid receptor (Homo sapiens) (UniProt Q96RI1); test: ATG_FXR_TRANS: Attagene TRANS-FACTORIAL HepG2 Assay for Farnesoid X Receptor (FXR) (AID 2282979); settings: HepG2 Attagene TRANS FXR-GAL4 reporter transcription;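 note: hits raise reporter mRNA above DMSO so AC50 marks FXR activation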
# Summary of the method: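 Reporter transcripts from transfected HepG2 cells were measured 24 h after dosing, using RT-PCR with capillary electrophoresis of 6-FAM-labelled fragments. The read-out reflects activity of exogenous FXR-Gal4 chimera on GAL4-UAS units, with induction relative to DMSO.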
# [10] = target: Oxysterols receptor LXR-alpha (Homo sapiens) (UniProt Q13133); test: ATG_LXRa_TRANS: Attagene TRANS-FACTORIAL HepG2 Assay for human Liver X Receptor alpha (LXRa) (AID 2282980); settings: HepG2 Attagene TRANS reporter, LXRa transactivation
# Summary of the method: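 Chemical-induced reporter mRNA measured by RT-PCR with fluorescent labelling and capillary electrophoresis after 24 h dosing of transiently transfected HepG2 cells expressing exogenous NR-Gal4 chimeras; increases scored against DMSO baseline.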
# [11] = ATG_M_32_TRANS: Attagene TRANS-FACTORIAL HepG2 Assay for M32 Transcription Factor (Internal Marker) (AID 2282984); settings: HepG2 Attagene TRANS M32 internal marker reporter;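 note: transcript level of a background control reporter unit measured by RT-PCR and capillary electrophoresis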
# Summary of the method: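 Capillary electrophoresis of 6-FAM-labelled reporter fragments gives the signal; data fitted for gain over DMSO negative control. Source: HepG2 cells bearing transient multiple reporter transcription units, 24 h exposure.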
# [12] = target: Transcriptional activator Myb (Homo sapiens) (UniProt P10242); test: ATG_Myb_CIS: Attagene CIS-FACTORIAL HepG2 Assay for human Myeloblastosis (Myb) Proto-Oncogene Transcription Factor (AID 2282986; active = hit-call score of the fitted dose curve at least 0.9, where 1 is the maximum; inactive = score below 0.9); settings: HepG2 Attagene CIS-FACTORIAL Myb reporter transcription; actives raise or lower the signal
# Summary of the method: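 HepG2 cells were transiently transfected with cis-regulated multiple reporter transcription units reflecting endogenous Myb activity, then exposed to compound for 24 hours. Reporter mRNA was measured by RT-PCR with capillary electrophoresis; bidirectional fitting versus DMSO baseline.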
# [13] = target: Estrogen receptor (Homo sapiens) (UniProt P03372); test: ATG_ERa_TRANS: Attagene TRANS-FACTORIAL HepG2 Assay for human Estrogen Receptor alpha (ERa) (AID 2282970); settings: HepG2 Attagene TRANS ERa GAL4 reporter, mRNA
# Summary of the method: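 Cells: HepG2, transiently transfected. Construct: GAL4-UAS reporter units regulated by exogenous NR-Gal4 chimeras. Time: 24 h. Detection: reporter mRNA by RT-PCR, capillary electrophoresis, fluorescence. Baseline: DMSO, upward fitting.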
# [14] = target: Hepatocyte nuclear factor 4-alpha (Homo sapiens) (UniProt P41235); test: ATG_HNF4a_TRANS: Attagene TRANS-FACTORIAL HepG2 Assay for human Hepatocyte Nuclear Factor 4 alpha (HNF4a) (AID 2282982); settings: HepG2 HNF4a transactivation reporter, mRNA readout
# Summary of the method: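 Gain-of-signal mRNA induction, relative to DMSO vehicle, was read after 24 h compound treatment of HepG2 cells bearing transfected GAL4-UAS reporters. Detection used RT-PCR, 6-FAM primer extension and capillary electrophoresis.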
# [15] = ATG_M_06_TRANS: Attagene TRANS-FACTORIAL HepG2 Assay for M06 Transcription Factor (Internal Marker) (AID 2282983); settings: HepG2 Attagene TRANS M06 internal marker reporter
# Summary of the method: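 Cells: HepG2, transient multi-reporter transfection. Exposure: 24 h. Detection: RT-PCR, 6-FAM labelling, HpaI digestion (2 h, 37 °C), capillary electrophoresis. Baseline: DMSO.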
# [16] = target: Nuclear receptor subfamily 4 group A member 2 (Homo sapiens) (UniProt P43354); test: ATG_NURR1_TRANS: Attagene TRANS-FACTORIAL HepG2 Assay for human Nuclear Receptor Related Protein 1 (NURR1) (AID 2282985); settings: HepG2 Attagene TRANS reporter, mRNA readout
# Summary of the method: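 HepG2 / transient MRTU transfection / 24 h compound exposure / RT-PCR + CE fluorescence of reporter mRNA / gain-of-signal vs DMSO.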
# [17] = target: Oxysterols receptor LXR-beta (Homo sapiens) (UniProt P55055); test: ATG_LXRb_TRANS: Attagene TRANS-FACTORIAL HepG2 Assay for human Liver X Receptor beta (LXRb) (AID 2282981); settings: HepG2 Attagene TRANS GAL4-LXRb reporter, mRNA
# Summary of the method: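 Gain-of-signal mRNA reporter endpoint, DMSO as negative control. Transiently transfected HepG2 cells carrying the NR-Gal4 chimera and GAL4-UAS reporter units were treated 24 h; transcripts quantified by RT-PCR and capillary electrophoresis fluorescence.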
# [18] = target: Steroid hormone receptor ERR1 (Homo sapiens) (UniProt P11474); test: ATG_ERRa_TRANS: Attagene TRANS-FACTORIAL HepG2 Assay for human Estrogen-Related Receptor alpha (ERRa) (AID 2282971); settings: HepG2 Attagene TRANS reporter, ERRa transactivation
# Summary of the method: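 Reporter transcripts from ERRa-Gal4 chimera activity measured in transiently transfected human HepG2 cells 24 hours after dosing, using RT-PCR with 6-FAM primer extension, HpaI digestion and capillary electrophoresis; DMSO is baseline.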
# [19] = target: Estrogen-related receptor gamma (Homo sapiens) (UniProt P62508); test: ATG_ERRg_TRANS: Attagene TRANS-FACTORIAL HepG2 Assay for human Estrogen-Related Receptor gamma (ERRg) (AID 2282977); settings: HepG2 Attagene TRANS reporter, ERRg transactivation;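 note: hits increase reporter signal over DMSO so potencies reflect activators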
# Summary of the method: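 HepG2 cells transiently transfected with multiplexed GAL4-UAS reporter units and chimeric NR-Gal4 constructs were exposed to test chemicals for 24 h. Reporter mRNA was measured by RT-PCR, 6-FAM primer extension, HpaI digestion and capillary electrophoresis; gain-of-signal versus DMSO.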
# Oxysterols receptor LXR-beta (Homo sapiens), sequence (P55055 whole entry, looked up, the tested form may be a part): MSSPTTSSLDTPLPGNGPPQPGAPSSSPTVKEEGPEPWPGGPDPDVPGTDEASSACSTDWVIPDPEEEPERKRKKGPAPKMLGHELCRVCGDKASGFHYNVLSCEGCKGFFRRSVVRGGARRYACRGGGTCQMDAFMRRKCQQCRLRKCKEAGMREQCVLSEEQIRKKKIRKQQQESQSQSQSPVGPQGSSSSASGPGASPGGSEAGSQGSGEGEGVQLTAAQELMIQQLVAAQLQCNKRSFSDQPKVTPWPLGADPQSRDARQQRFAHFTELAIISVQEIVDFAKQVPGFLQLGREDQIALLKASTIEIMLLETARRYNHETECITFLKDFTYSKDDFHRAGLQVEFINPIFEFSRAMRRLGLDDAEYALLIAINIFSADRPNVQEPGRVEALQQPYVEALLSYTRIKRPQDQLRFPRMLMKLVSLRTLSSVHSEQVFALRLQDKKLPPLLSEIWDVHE
# Bile acid receptor (Homo sapiens), sequence (Q96RI1 whole entry, looked up, the tested form may be a part): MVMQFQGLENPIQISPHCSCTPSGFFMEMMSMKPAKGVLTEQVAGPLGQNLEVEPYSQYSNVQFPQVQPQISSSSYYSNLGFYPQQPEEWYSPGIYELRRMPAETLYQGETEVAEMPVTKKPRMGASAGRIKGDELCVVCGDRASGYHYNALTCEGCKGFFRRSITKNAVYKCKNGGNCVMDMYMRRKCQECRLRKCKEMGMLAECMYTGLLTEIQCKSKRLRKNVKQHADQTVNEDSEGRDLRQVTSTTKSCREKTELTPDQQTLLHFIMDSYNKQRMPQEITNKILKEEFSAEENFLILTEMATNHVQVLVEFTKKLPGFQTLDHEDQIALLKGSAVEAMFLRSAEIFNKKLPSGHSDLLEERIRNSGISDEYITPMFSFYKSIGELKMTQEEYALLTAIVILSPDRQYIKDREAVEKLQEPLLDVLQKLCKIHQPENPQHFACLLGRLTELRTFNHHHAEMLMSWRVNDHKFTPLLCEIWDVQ
# X-box-binding protein 1 (Homo sapiens), sequence (P17861 whole entry, looked up, the tested form may be a part): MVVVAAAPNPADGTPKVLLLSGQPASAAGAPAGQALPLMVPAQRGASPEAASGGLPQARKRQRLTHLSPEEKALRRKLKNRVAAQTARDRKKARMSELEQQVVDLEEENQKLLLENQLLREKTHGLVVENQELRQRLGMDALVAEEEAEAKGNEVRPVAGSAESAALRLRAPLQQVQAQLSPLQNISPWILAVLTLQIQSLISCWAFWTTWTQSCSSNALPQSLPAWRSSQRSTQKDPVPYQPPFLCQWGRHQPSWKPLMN
# Oxysterols receptor LXR-alpha (Homo sapiens), sequence (Q13133 whole entry, looked up, the tested form may be a part): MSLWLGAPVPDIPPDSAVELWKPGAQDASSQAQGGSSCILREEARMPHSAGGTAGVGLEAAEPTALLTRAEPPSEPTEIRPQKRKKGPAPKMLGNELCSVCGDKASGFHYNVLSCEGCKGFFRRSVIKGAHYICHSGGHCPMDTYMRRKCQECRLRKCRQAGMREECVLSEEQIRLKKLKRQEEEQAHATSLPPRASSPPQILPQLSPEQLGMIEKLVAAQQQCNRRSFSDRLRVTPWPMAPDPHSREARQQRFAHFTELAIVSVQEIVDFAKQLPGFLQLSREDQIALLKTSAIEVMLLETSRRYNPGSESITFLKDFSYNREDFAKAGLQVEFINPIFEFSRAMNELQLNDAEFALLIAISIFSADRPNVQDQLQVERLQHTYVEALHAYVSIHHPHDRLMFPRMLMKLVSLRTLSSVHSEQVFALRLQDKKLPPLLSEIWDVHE
# Glucocorticoid receptor (Homo sapiens), sequence (P04150 whole entry, looked up, the tested form may be a part): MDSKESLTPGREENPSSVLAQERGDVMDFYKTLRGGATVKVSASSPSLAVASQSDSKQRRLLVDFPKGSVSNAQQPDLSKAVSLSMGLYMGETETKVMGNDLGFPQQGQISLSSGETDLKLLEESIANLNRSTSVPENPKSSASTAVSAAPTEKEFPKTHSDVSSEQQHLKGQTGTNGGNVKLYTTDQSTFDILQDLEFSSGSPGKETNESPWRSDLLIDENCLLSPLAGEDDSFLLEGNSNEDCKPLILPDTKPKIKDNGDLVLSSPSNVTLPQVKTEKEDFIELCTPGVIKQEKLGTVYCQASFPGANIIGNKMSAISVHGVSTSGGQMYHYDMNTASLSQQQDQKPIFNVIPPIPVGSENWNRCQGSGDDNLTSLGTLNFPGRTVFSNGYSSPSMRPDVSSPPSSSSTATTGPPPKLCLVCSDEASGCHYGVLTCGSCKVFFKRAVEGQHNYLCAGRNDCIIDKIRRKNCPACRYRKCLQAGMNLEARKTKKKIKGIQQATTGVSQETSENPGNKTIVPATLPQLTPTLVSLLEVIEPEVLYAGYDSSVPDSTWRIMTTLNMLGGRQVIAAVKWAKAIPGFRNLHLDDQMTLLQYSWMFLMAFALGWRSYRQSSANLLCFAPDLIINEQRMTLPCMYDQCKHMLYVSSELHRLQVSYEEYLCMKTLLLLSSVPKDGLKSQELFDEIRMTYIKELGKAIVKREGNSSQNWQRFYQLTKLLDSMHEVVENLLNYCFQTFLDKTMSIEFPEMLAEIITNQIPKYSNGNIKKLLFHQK
# Hepatocyte nuclear factor 4-alpha (Homo sapiens), sequence (P41235 whole entry, looked up, the tested form may be a part): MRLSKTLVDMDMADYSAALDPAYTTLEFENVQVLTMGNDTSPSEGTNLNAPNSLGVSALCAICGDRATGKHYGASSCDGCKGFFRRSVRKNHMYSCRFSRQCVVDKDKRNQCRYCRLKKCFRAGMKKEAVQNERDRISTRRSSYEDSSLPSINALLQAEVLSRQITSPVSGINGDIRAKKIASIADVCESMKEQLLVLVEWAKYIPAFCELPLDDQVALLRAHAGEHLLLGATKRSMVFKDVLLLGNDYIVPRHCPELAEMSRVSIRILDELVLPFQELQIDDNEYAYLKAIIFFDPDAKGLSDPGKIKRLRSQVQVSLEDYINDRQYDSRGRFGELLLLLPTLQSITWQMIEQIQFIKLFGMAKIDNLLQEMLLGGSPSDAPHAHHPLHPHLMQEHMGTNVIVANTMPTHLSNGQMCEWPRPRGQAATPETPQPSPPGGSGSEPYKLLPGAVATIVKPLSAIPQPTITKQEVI
# Estrogen receptor (Homo sapiens), sequence (P03372 whole entry, looked up, the tested form may be a part): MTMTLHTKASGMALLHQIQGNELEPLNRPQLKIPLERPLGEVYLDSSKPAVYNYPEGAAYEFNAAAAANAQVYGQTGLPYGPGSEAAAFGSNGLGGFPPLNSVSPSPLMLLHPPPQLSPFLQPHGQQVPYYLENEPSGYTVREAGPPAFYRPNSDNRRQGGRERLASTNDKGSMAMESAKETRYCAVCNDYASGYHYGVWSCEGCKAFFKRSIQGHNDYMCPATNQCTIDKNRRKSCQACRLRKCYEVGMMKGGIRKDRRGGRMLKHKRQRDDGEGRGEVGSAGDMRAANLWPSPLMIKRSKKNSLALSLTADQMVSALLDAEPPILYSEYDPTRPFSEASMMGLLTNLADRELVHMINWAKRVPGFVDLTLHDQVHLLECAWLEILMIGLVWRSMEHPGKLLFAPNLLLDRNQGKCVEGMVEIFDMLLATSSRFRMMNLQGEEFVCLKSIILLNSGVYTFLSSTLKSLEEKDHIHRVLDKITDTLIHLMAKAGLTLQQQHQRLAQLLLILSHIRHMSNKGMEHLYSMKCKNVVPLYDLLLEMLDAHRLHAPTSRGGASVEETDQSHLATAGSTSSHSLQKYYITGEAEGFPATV
# Transcriptional activator Myb (Homo sapiens), sequence (P10242 whole entry, looked up): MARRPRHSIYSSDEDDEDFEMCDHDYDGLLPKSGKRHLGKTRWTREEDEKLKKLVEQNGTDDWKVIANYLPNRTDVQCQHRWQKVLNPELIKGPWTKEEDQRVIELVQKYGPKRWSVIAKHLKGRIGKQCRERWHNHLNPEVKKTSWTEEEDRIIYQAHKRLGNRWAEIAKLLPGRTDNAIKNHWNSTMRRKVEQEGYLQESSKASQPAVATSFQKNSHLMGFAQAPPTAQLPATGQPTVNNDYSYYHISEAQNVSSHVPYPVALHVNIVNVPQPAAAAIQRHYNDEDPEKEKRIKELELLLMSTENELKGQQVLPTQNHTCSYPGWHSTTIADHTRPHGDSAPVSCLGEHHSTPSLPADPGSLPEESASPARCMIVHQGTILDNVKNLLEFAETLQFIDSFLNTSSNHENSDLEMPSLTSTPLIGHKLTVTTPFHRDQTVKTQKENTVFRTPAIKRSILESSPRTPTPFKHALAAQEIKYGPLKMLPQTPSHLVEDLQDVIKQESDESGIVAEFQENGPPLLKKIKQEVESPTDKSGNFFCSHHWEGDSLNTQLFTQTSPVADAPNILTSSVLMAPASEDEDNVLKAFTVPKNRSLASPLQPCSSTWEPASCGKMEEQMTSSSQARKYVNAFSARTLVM
# Nuclear receptor subfamily 4 group A member 2 (Homo sapiens), sequence (P43354 whole entry, looked up): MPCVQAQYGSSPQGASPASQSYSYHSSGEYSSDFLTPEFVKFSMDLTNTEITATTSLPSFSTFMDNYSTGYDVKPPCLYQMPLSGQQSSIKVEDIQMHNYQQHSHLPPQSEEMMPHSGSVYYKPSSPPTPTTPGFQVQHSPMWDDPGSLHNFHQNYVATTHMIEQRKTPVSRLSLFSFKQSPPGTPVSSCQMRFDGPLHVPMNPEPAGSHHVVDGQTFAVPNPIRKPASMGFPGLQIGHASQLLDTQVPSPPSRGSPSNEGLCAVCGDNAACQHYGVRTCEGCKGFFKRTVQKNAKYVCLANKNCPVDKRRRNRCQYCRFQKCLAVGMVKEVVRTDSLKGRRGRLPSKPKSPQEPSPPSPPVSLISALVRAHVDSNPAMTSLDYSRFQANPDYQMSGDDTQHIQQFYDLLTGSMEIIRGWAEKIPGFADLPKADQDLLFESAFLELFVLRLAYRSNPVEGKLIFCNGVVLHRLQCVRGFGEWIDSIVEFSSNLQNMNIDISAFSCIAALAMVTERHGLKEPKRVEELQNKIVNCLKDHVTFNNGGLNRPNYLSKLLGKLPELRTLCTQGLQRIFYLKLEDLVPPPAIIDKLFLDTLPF
smiles,measurement,setting,value
CC(C)C(=O)OCc1ccccc1,outcome,[1],inactive
same,outcome,[2],inactive
same,outcome,[3],inactive
same,outcome,[4],inactive
same,outcome,[5],inactive
same,outcome,[6],inactive
same,outcome,[7],inactive
same,outcome,[8],inactive
same,outcome,[9],inactive
same,outcome,[10],inactive
same,outcome,[11],inactive
same,outcome,[12],inactive
OCCCc1cccnc1,outcome,[1],inactive
same,outcome,[2],inactive
same,outcome,[3],inactive
same,outcome,[4],inactive
same,outcome,[13],inactive
same,outcome,[5],inactive
same,outcome,[7],inactive
same,outcome,[8],inactive
same,outcome,[9],inactive
same,outcome,[14],inactive
same,outcome,[15],inactive
same,outcome,[11],inactive
same,outcome,[16],inactive
same,outcome,[12],inactive
OCC(F)(F)C(F)(F)C(F)(F)C(F)(F)C(F)(F)C(F)(F)C(F)(F)C(F)(F)CO,outcome,[1],inactive
same,outcome,[2],inactive
same,outcome,[3],inactive
same,outcome,[4],inactive
same,AC50,[13],0.178 µM (active)
same,outcome,[5],inactive
same,outcome,[7],inactive
same,outcome,[8],inactive
same,outcome,[9],inactive
same,AC50,[10],10.5 µM (active)
same,outcome,[17],inactive
same,outcome,[14],inactive
same,outcome,[15],inactive
same,outcome,[11],inactive
same,outcome,[16],inactive
same,outcome,[12],inactive
CCN(CCO)S(=O)(=O)C(F)(F)C(F)(F)C(F)(F)C(F)(F)C(F)(F)C(F)(F)C(F)(F)C(F)(F)F,outcome,[1],inactive
same,outcome,[2],inactive
same,outcome,[3],inactive
same,outcome,[4],inactive
same,outcome,[13],inactive
same,AC50,[5],29.8 µM (active)
same,outcome,[9],inactive
same,outcome,[10],inactive
same,outcome,[17],inactive
same,outcome,[15],inactive
same,outcome,[11],inactive
same,outcome,[16],inactive
same,outcome,[12],inactive
C#CC(O)CCC (centres undefined),outcome,[1],inactive
same,outcome,[2],inactive
same,outcome,[3],inactive
same,outcome,[4],inactive
same,outcome,[18],inactive
same,outcome,[5],inactive
same,outcome,[6],inactive
same,outcome,[7],inactive
same,outcome,[9],inactive
same,outcome,[10],inactive
same,outcome,[17],inactive
same,outcome,[15],inactive
same,outcome,[11],inactive
same,outcome,[16],inactive
same,outcome,[12],inactive
CCOC(=O)C1CC(=O)C(=C(O)C2CC2)C(=O)C1 (centres undefined),outcome,[1],inactive
same,outcome,[2],inactive
same,outcome,[3],inactive
same,outcome,[4],inactive
same,outcome,[5],inactive
same,outcome,[7],inactive
same,outcome,[19],inactive
same,outcome,[9],inactive
same,outcome,[17],inactive
same,outcome,[12],inactive
CC(=O)c1ccccc1N,outcome,[1],inactive
same,outcome,[2],inactive
same,outcome,[3],inactive
same,outcome,[4],inactive
same,outcome,[5],inactive
same,outcome,[7],inactive
same,outcome,[14],inactive
same,outcome,[12],inactive
CC(=O)C=O,outcome,[1],inactive
same,outcome,[2],inactive
same,outcome,[3],inactive
same,outcome,[4],inactive
same,outcome,[5],inactive
same,outcome,[6],inactive
same,outcome,[7],inactive
same,outcome,[9],inactive
same,outcome,[10],inactive
same,outcome,[12],inactive
CCOCOCC,outcome,[1],inactive
same,outcome,[2],inactive
same,outcome,[3],inactive
same,outcome,[4],inactive
same,outcome,[13],inactive
same,outcome,[5],inactive
same,outcome,[6],inactive
same,outcome,[9],inactive
same,outcome,[10],inactive
same,outcome,[17],inactive
same,outcome,[11],inactive
same,outcome,[16],inactive
same,outcome,[12],inactive
O=C(O)C(F)(F)C(F)(F)C(F)(F)C(=O)O,outcome,[1],inactive
same,outcome,[2],inactive
same,outcome,[3],inactive
same,outcome,[4],inactive
same,outcome,[13],inactive
same,outcome,[5],inactive
same,outcome,[6],inactive
same,outcome,[9],inactive
same,outcome,[17],inactive
same,outcome,[14],inactive
same,outcome,[15],inactive
same,outcome,[11],inactive
same,outcome,[12],inactive
